Sampled rows, rich in hits. Any-hit rate of the full collection: about 4.8%.
USP2a block: USP2a (human) protease inhibition | 330,000 tested, 0.01% active | USP2 core, Ub-CHOP2 coupled fluorogenic reporter, 485/531 | Potency, µM (titrated, usually from 38.3 µM), usual class: inhibitors
Target sequence (O75604 whole entry, looked up): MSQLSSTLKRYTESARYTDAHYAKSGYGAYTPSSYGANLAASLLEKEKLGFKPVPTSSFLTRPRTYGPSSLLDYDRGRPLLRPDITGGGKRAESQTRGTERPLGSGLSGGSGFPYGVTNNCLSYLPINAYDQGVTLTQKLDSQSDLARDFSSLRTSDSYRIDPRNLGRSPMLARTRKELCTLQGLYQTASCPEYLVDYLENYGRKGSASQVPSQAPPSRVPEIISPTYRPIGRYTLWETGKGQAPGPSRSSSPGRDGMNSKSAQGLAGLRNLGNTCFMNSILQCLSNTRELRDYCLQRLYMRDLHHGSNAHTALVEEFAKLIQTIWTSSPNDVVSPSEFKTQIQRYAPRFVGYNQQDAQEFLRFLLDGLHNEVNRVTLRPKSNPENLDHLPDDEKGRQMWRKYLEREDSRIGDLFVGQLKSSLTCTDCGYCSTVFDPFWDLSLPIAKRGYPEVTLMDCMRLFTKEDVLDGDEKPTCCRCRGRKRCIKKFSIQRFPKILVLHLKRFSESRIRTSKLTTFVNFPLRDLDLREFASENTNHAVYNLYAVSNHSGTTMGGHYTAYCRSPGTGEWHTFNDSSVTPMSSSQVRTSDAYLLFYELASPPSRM
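Cell-free coupled assay: 10nM USP2 core preincubated 30min RT with compound in Tris-HCl pH 8.0/CaCl2/CHAPS buffer, then 25nM Ub-CHOP2 and 25nM reporter substrate; fluorescence (Ex 485/Em 531) read after 60min RT, normalized to NEM inhibition, concentration-response curves fitted.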
USP1 inh: inhibitors of human USP1/UAF1 deubiquitinase | O94782 | recombinant USP1/UAF1, Ub-Rhodamine cleavage fluorescence | Potency, µM (top dose mostly 57.1 µM), most hits filed as inhibitors | 390,000 tested, 0.23% active | AID 743255; further: nearly all actives have a fitted effect of over 60% in size
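USP1/UAF1 complex (1 nM) preincubated 15 min at room temperature with compound, then Ub-Rho substrate (150 nM final) added. Kinetic fluorescence at 480/540 nm over 6 reads at 60 s intervals; 50 mM HEPES pH 7.8, 0.5 mM EDTA, 0.1 mg/ml BSA, 1 mM TCEP, 0.01% Tween-20.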
IL1B secr inh: blocks inflammasome-driven IL-1 beta release. 360,000 tested, 4.7% active. activity change, % at 57.5 µM. AID 743279. THP-1 LPS/ATP IL-1B secretion, AlphaLISA, 16 h; stronger effect = lower value; in the data active means activity change below about -50%; inconclusive means mostly about -30% to -49%
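Secreted IL-1B measured by AlphaLISA bead assay after 16 h compound exposure of THP-1 cells; compounds (final up to 57.5 uM) added 1 h before LPS (250 ng/mL) and ATP (1.25 mM) stimulation; lower signal means less secretion.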
ATXN2 expr inh: inhibitors of ATXN2 expression. Potency, µM (highest dose often 57 µM), usual class: inhibitors. 360,000 tested, 0.72% active. HEK-293 ATXN2-luciferase reporter, luminescence, 24 h. AID 1745845; further: nearly all actives have a fitted effect of over 55% in size
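qHTS (up to 57 uM final) was run with 24 h compound exposure of reporter cells at 37 °C. Each well was multiplexed: SteadyGlo luminescence measured ATXN2-luciferase expression after a fluorogenic Gly-Phe-AFC viability readout (25 uM final).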
S2 tox: viability counter-screen for ATXN expression inhibitors | S2 cells (HEK-293 line with an ATXN2-luciferase reporter) viability, CellTiter-Fluor protease fluorescence, 24 h | Potency, µM (doses to about 56.7 µM), usual class: cytotoxic | 400,000 tested, 0.49% active; further: nearly all actives have a fitted effect of over 40% in size
Hits are given with their value; 0 = inactive; ? = inconclusive; - = no result shown; [ ] = another dose, or the depositor's remark. Unless noted, the call rests on the fitted dose curve; in most records, active means well fitted curve in the direction sought with a large enough effect; inconclusive means small, poorly fitted or top-dose-only effect, or another doubt; inactive means no such curve, though single readings can be large; an effect the other way counts as inactive or inconclusive.

SMILES	USP2a block	USP1 inh	IL1B secr inh	ATXN2 expr inh	S2 tox
CCC(C)Sc1cccc(-c2nc3cnccn3c2NC2CCCCC2)c1 (centres undefined)	0	?	0	?	-
Cc1cccc(OCC(O)Cn2c(=N)n(Cc3ccccc3)c3ccccc32)c1 (centres undefined)	0	0	-53.9	-	0
NC(=O)C12CCCC(Br)(CCC1)C2	0	0	-63	0	0
CC1=C(C(=O)OCCC(C)C)C(c2ccc3c(c2)OCO3)NC(=O)N1 (centres undefined)	0	0	0	-	?
CCc1sc(C(=O)N(CCOC)c2c(N)n(Cc3ccccc3)c(=O)[nH]c2=O)cc1C	-	0	0	-	0
Cc1[nH]c(-c2ccc(F)cc2)cc1C(=O)N1CCN(c2ccccc2F)CC1	0	0	?	0	0
CC(C)Oc1cc(NC(=O)CS(=O)CC(=O)N(C)C)c(Cl)cc1Cl (centres undefined)	0	0	0	0	0
COc1cc(C[C@@H]2NCCc3cc(O)c(O)cc32)cc(OC)c1OC	-	-	-	-	0
CC1(C)CC(=O)C=C(Nc2ccc(Br)cc2F)C1	0	0	-81	0	0
C=CCn1c(N)c(C(=O)Nc2ccccc2)c2nc3ccccc3nc21	0	0	-61.9	0	0
CN(C)c1oc(-c2ccccc2Cl)nc1P(=O)(c1ccccc1)c1ccccc1	0	?	-62	0	0
O=C(c1ccccc1)c1ccc(OCC(O)CNCc2ccc(Cl)cc2)cc1 (centres undefined)	0	0	-60	?	0
COc1cccc(C2NC(c3cccc(OC)c3O)C(C)C(=O)C2C)c1O (centres undefined)	0	0	0	?	0
Cc1cc(C)c(-c2n[nH]c3c2C(c2ccccc2F)N(Cc2ccco2)C3=O)c(O)c1 (centres undefined)	-	0	-	-	-
Cc1ccc(-n2[nH]c(C)c(N=Nc3cccc(-c4cccc(C(=O)O)c4)c3O)c2=O)cc1C	-	-	-	?	0
Cc1cc(OC(C)C(=O)NCCCN2CCOCC2)ccc1Cl (centres undefined)	0	0	0	0	0
CCC(c1nc2ccccc2[nH]1)n1c(=O)c(-c2ccco2)nc2ccccc21 (centres undefined)	-	-	-66	-	-
COc1cccc(C(=O)/C=C/c2ccc(OCC#N)c(OC)c2)c1	0	0	-101.9	?	-
O=C(CN(Cc1ccco1)C(=O)c1ccc([N+](=O)[O-])cc1)Nc1ccccc1C(F)(F)F	0	0	0	-	0
CCOC(=O)/C(=N/Nc1ccccc1)Sc1nnc(CCc2ccccc2)n1-c1ccccc1	0	0	-73	0[11.3 µM]	0
CC(C)CC(=O)C1CCCN(C(=O)c2ccc3oc(Cc4ccccc4)nc3c2)C1 (centres undefined)	0	0	-52.0	0	0
Cc1nc2ccc([N+](=O)[O-])cc2nc1C	0	0	0	0	0
CCN(CC)CCN(Cc1cc2cc(C)ccc2[nH]c1=O)C(=O)Nc1ccccc1OC	0	0	0	0	0
CC1Cc2cc(-c3csc(NC(=O)Cc4ccccc4)n3)ccc2N1S(C)(=O)=O (centres undefined)	0	?	-84	?	?
CN(C)C(CNC(=O)c1ccc(Cl)c(S(=O)(=O)N2CCCCCC2)c1)c1ccccc1 (centres undefined)	0	0	-59	0	0
SMILES	USP2a block	USP1 inh	IL1B secr inh	ATXN2 expr inh	S2 tox
O=C(Nc1ccc(N2CCCC2)c(Cl)c1)c1ccc([N+](=O)[O-])o1	0	0	-109	0	0
COc1ccc(CC(N)c2csc(NC(=O)Nc3cccc(C(F)(F)F)c3)n2)cc1 (centres undefined)	-	-	-57	?	?
CC(C)(C)CC(C)(C)N=C1Nc2cc(Cl)c(Cl)cc2NC12C[C@H]1CCC(=O)N3CC[C@@H](C2)[C@@H]13 (some centres undefined)	-	?	-64.2	?	-
COc1cccc(NC(=O)CN(C)C(=O)CCCc2c[nH]c3ccccc23)c1	0	0	0	0	0
COc1ccc(-c2[nH]nc3oc(=O)c(CCO)c(C)c23)cc1	0	0	-84.3	0	0
Fc1ccc(NC(=S)N2CCc3ccccc32)cc1	0	0	0	-	?
Cc1ccc(NS(=O)(=O)c2ccc(Cl)c(NC(=S)NC(=O)C3CCCCC3)c2)cc1Cl	0	0	-77	?	?
COc1ccc(CC(N)c2csc(NC(=O)Nc3cc(OC)ccc3OC)n2)cc1 (centres undefined)	-	-	0	?	?
CC1CCN(S(=O)(=O)c2ccc3[nH]ccc3c2)CC1	-	0	-	-	-
CCOC(=O)c1c(-c2ccccc2)oc2ccc(NS(=O)(=O)c3ccc(C)cc3)cc12	-	0	-	?	?
Cc1ccc(C(NC(=O)NC(C)c2ccccc2)C(Cl)(Cl)Cl)cc1F (centres undefined)	0	0	-62	?	?
N[C@H](C(=O)O)[C@@H](O)c1ccc(O)c(O)c1	-	-	-	0	0
N=C1SCC(=O)N1c1ccccc1Cl	0	0	0	0	0
CCc1sc(C(=O)Nc2nc(-c3ccccn3)cs2)cc1C	0	0	0	25.1µM	0
Cc1ccc(S(=O)(=O)Nc2ccc(NC(=O)Nc3cccc(C(F)(F)F)c3)cc2)cc1	0	?	-97	?	?
COc1ccc(C(=O)/C=C/c2ccc(N(C)C)cc2)c(OC)c1	?	22µM	-100	0	-
CC1(C)Cc2ccccc2C(COc2ccccc2)=N1	0	0	-73	0	0
CC(C)(C)NC(=O)CN(C(=O)CCC(=O)Nc1nccs1)c1cccc(C(F)(F)F)c1	0	0	0	-	0
Cc1c(C(=O)NC2CCCCC2)sc2ncnc(NCCN(C)C)c12	-	-	-	-	0
COc1ccc(C(=O)CN2C(=O)c3ccccc3S2(=O)=O)cc1Br	0	0	0	?	?
Cc1cc2cc(C)c3nnc(SCC(=O)NCc4ccc5c(c4)OCO5)n3c2cc1C	0	0	0	-	-
CC1CCN(S(=O)(=O)c2ccc3c(c2)C(=NO)c2cc(S(=O)(=O)N4CCC(C)CC4)ccc2-3)CC1	0	0	-89	3.5µM	3.2µM
Cc1c(C(=O)NCC(C)(C)N2CCOCC2)cnn1-c1ncc2c(n1)-c1ccccc1CC2	-	-	-	-	0
Cc1ccc(NC(=O)Cn2c(O)c(N=NC(=O)c3cc4ccccc4cc3O)c3ccccc32)cc1	0	0	-94.7	?	-
CC(C)Oc1ccc(Nc2ncnc3ccccc23)cc1	0	0	-154	-	0
SMILES	USP2a block	USP1 inh	IL1B secr inh	ATXN2 expr inh	S2 tox
CCN(CC)CCCn1c2c(c(SCC(=O)Nc3ccc(C)c(F)c3)nc1=O)CCC2	0	0	-67	0	0
O=C(CCN1C(=O)/C(=C\c2ccccc2Cl)SC1=S)N1CCN(c2ccccc2)CC1	0	0	-107.1	0	0
O=S(=O)(Nc1cccc(-c2ccc(N3CCCCC3)nn2)c1)c1cccc(F)c1	-	0	-	0	?
Cc1ccc(C(=O)Nc2nc(-c3ccccn3)cs2)s1	0	0	0	?	0
COCc1c(C(=O)NC2CCOC(C)(C)C2)cnn1-c1nccc(-c2cccs2)n1 (centres undefined)	-	-	-	-	0
O=C(NC1CCC(O)CC1)c1cc(-c2ccc(Cl)cc2)nc2ccccc12 (centres undefined)	0	0	-55	0	0
CN(C)CCNC(=O)/C(=C/c1ccc(-c2ccc(Cl)cc2Cl)o1)NC(=O)c1ccccc1	0	?	-67	0	?
Cn1c(N)c(C(=O)COC(=O)c2ccccc2C(=O)c2ccccc2)c(=O)n(C)c1=O	0	0	0	0	0
CC1CCc2c(nc3nc[nH]n3c2=O)C1 (centres undefined)	0	0	0	0	0
